Screening results deposited in PubChem by The Scripps Research Institute Molecular Screening Center.
A selection: hits, their analogues and other compounds. The true share with any hit is near 4.8%.
hgDAF12 agonist: hgDAF-12 agonism, primary luciferase screen; HEK293 GAL4-hgDAF12 UAS-luciferase reporter, agonist luminescence; normalized to butyrate control; activation, % at 6.8 µM; 370,000 compounds, 1.8% hits;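 active = activation above a cutoff set at the mean of all screened compounds plus 3 SD, cut at about 10% in these data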
hcDAF-12 act: activates DAF-12 receptor from parasite H. contortus. HEK293 hcDAF-12 lit1-tk-luc reporter, luminescence; 0% DMSO, 100% Δ7-dafachronic acid. 370,000 compounds, 1.4% hits. activation, % at 6.8 µM. AID 652067;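 active = activation above the mean of all tested compounds plus 3 SD, cut at about 5.5% in these data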
DAX1 inh-1: blocks DAX1 repression of SF-1 activated StAR promoter; AID 652010; inhibition, % at 6.8 µM; HEK293T StAR-luciferase reporter, SF-1/DAX-1 repression relief; 370,000 compounds, 1.1% hits;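 active = inhibition above the mean over all tested compounds plus 3 SD, cut at about 3.6% in these data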;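 note: higher inhibition means more luminescence from relief of DAX-1 repression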
DAX1 inh-2: NR0B1 (DAX1) inhibition | P51843 | HEK293 Gal4-DAX1 luciferase reporter, luminescence | inhibition, % at 6.75 µM | 340,000 compounds, 0.99% hits | AID 504766;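 active = inhibition above the mean over all tested compounds plus 3 SD, cut at about 4.2% in these data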;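 note: inhibition shows as a rise in luminescence from relieved DAX1 repression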
Target sequence (P51843 207-470 limits assumed): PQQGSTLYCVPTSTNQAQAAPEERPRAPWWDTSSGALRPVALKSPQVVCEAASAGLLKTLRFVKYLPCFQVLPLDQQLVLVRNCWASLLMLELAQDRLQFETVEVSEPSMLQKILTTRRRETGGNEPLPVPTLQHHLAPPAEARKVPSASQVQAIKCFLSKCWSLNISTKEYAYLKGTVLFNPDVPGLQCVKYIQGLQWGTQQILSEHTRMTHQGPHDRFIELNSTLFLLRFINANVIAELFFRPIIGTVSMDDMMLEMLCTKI
SMARCA2 activ: SMARCA2 function activation, primary screen | MG213 cells, MMTV-luciferase reporter, dexamethasone, overnight | activation, % at 9.1 µM | AID 652017 | 370,000 compounds, 1% hits; in the data active = activation above about 7.8%
ssDAF12 agonist: S. stercoralis DAF-12 activation, primary screen; 370,000 compounds, 1% hits; HEK293 ssDAF-12/GRIP1 lit1-tk-luc reporter, luminescence; % of 3 µM dafachronic acid response; activation, % at 6.8 µM; AID 652126;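 active = activation above the mean over all tested compounds plus 3 SD, cut at about 0.9% in these data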
SMARCA2 act conf: SMARCA2 activation, confirmation screen | shares compounds with SMARCA2 activ | MG213 cells, MMTV-luciferase with dexamethasone, luminescence, overnight; MG213 cells expressing E1A, Rb sequestered; DMSO wells 0%, reference activator 100% | activation, % at 9.1 µM | 3,500 compounds, 30% hits;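 active = activation above its plate's cutoff, the mean activation of tested wells plus 3 SD, cut at about 7.9% in these data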
GAL4-VP16 Luc: activates GAL4-VP16 luciferase, flagging SMARCA2 activator hits | shares compounds with SMARCA2 activ | HEK293 GAL4-VP16 pG5luc reporter, luciferase luminescence; scaled: DMSO wells 0%, SAHA wells 100% | activation, % at 9.1 µM | 3,500 compounds, 41% hits | AID 686939;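 active = activation above the solvent-only control well mean plus 3 SD, averaged across control plates, cut at about 5.2% in these data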
Large screens that a line does not name were inactive (follow-up assays come after a bar, where shown).

COc1ccccc1/C=N/NC(=O)C(=O)N1CCN(c2ccccc2OC)CC1	SMARCA2 activ 10 | SMARCA2 act conf inactive | GAL4-VP16 Luc inactive
O=C(OCC(=O)N1CCCC1=O)c1nc(Cl)c(Cl)c(Cl)c1Cl	SMARCA2 activ 34 | SMARCA2 act conf inactive | GAL4-VP16 Luc inactive
COc1cc2c(c(OC3OC(CO)C(O)C(O)C3O)c1)C(=O)CC(c1ccc(O)cc1)O2 (configuration not stated)	none (no result: DAX1 inh-2)
CCOc1ccc(-c2nc(-c3cccnc3)no2)cc1	hgDAF12 agonist 12, DAX1 inh-1 4.5, SMARCA2 activ 9.3 | SMARCA2 act conf inactive | GAL4-VP16 Luc 13
COCCCNC(=O)c1ccc2nc(Cc3ccc(OC)cc3)oc2c1	SMARCA2 activ 11.2 | SMARCA2 act conf inactive | GAL4-VP16 Luc 9.3
COc1ccc(NC(=O)Cn2nc(Cc3cccnc3)c3ccccc3c2=O)c(OC)c1	none
COc1cc(-c2cc(NC=O)c3ncc(-c4ccccc4)n3c2)cc(OC)c1OC	none (no result: DAX1 inh-2)
CC(C(=O)N1CCN(Cc2ccccc2)CC1)n1ncn2cccc2c1=O (configuration not stated)	none
COC(=O)N/N=C(\C)c1ccccc1Br	SMARCA2 activ 8.0 | SMARCA2 act conf 9.1 | GAL4-VP16 Luc inactive
CC(C)(C)[C@@H]1C=C(C(=O)N2CCN(Cc3ccccc3)CC2)O[C@H](OCCCCO)C1	none
Cc1ccc2cc(CCNC(=O)CC(C)(C)C)c(=O)[nH]c2c1C	none
O=[N+]([O-])c1cccc(COc2ccc(CO)cc2)c1	hgDAF12 agonist 18.8, hcDAF-12 act 7.0, SMARCA2 activ 9.4, ssDAF12 agonist 2.6 (no result: DAX1 inh-2) | SMARCA2 act conf 9.1 | GAL4-VP16 Luc 12.6
COc1ccc(C(C)=O)cc1CS(=O)(=O)CC(=O)NCCc1c[nH]c2ccccc12	SMARCA2 activ 9.0 | SMARCA2 act conf inactive | GAL4-VP16 Luc inactive
S=C(Nc1ccccc1)Nc1ccc(Br)cn1	none
CC(C)c1nnc(NC(=O)c2cc3cc(Br)ccc3oc2=O)s1	none
CCN(C(=O)COC(=O)/C(C#N)=C/c1ccc(N(C)C)cc1)C1CCS(=O)(=O)C1 (configuration not stated)	SMARCA2 activ 8.3 | SMARCA2 act conf inactive | GAL4-VP16 Luc inactive
C/C(=N\NC(=O)c1ccc(O)cc1O)c1cccnc1	SMARCA2 activ 10 | SMARCA2 act conf inactive | GAL4-VP16 Luc inactive
C/C(=N/NC(=O)Cc1c(C)[nH][nH]c1=O)c1ccc(O)cc1	none
Cc1ccccc1CSCCNC(=O)c1ccccc1	none
CCc1nccn1S(=O)(=O)c1ccc(OC)c(C)c1C	none
Cn1nnc(-c2ccc(OCc3ccccc3F)cc2)n1	DAX1 inh-1 3.8, SMARCA2 activ 11, ssDAF12 agonist 1.0 | SMARCA2 act conf inactive | GAL4-VP16 Luc 13
CCOc1ccc(NC(=O)C(=O)NCC2CCCN2CC)cc1 (configuration not stated)	none
CCN1CCCC1CNC(=O)C(=O)Nc1ccccc1 (configuration not stated)	SMARCA2 activ 10.7 | SMARCA2 act conf inactive | GAL4-VP16 Luc 6.1
O=C(O)CCC(=O)Nc1ccc(Sc2ccc([N+](=O)[O-])cc2)cc1	none
NS(=O)(=O)c1ccc(N/N=C/c2cn(-c3ccccc3)nc2-c2cccs2)cc1	SMARCA2 activ 9.6 | SMARCA2 act conf 9.2 | GAL4-VP16 Luc inactive
CC1(C(=O)OCC(=O)Nc2ccc3ccccc3c2)CC1(Cl)Cl (configuration not stated)	SMARCA2 activ 8.5 | SMARCA2 act conf inactive | GAL4-VP16 Luc 6.3
Cc1ccc(-c2nc3ccccc3s2)cc1NC(=O)c1ccc2c(c1)OCO2	none
COc1cccc(NC(=O)C2CC2)c1	none
COc1ccc(-c2ccc(SCC(=O)NC3CCCCC3)nn2)cc1	none
CC(C)C[C@H](NC(=O)[C@H](Cc1ccccc1)n1c(=O)[nH]c2ccccc2c1=O)C(=O)N1CCC(C(=O)O)CC1	none
S=C(NCc1cccnc1)Nc1ccc2c(c1)OCO2	none
COc1ccc(C(=O)N/N=C(/C)c2cccc(NC(=O)C(F)(F)F)c2)cc1	SMARCA2 activ 14 | SMARCA2 act conf inactive | GAL4-VP16 Luc 7.0
O=C(Nc1ccc(OC(F)F)c(Cl)c1)c1cccc(OC(F)F)c1	none (no result: hgDAF12 agonist, hcDAF-12 act, DAX1 inh-1, SMARCA2 activ, ssDAF12 agonist)
